Cytotoxicity data for 99 compounds are collected here from PubChem BioAssay AID430 (Sanford-Burnham Center for Chemical Genomics, 2006).

Each structure is given as a SMILES string. About 1,100 (1.7%) of roughly 63,000 compounds were called active. The list comes from a sample in which actives are over-represented; it also holds similar structures and randomly drawn compounds. Entries with a potency or affinity are not part of this list. Unmarked numbers belong to inactive results. Cut-off read from the data, not from the text of the source: active = cytotoxicity above about 50%; inactive = the rest.

The assay can be described thus: HPDE-C7 pancreatic duct cell viability loss – fluorescence, HTS (AID 430).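 Note: cells exposed to compound for 48 hours before viability readout; 0% = vehicle and 100% = reference cytotoxic drug.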 The note with it: HPDE-C7 pancreatic duct cells viability, at 10 µM, active compounds read high.
Take `CC1CC(C)CN(C(=O)C(NS(=O)(=O)c2ccc3c(c2)oc(=O)n3C)C(C)C)C1` (centres undefined): the cytotoxicity was 9.9%.
On to `CC(=O)/C=C(/C)NC(Cc1c[nH]c2ccccc12)C(=O)O` (centres undefined), for which the cytotoxicity is 2.1%.
Consider `O=C(Nc1nc(-c2cccs2)cs1)c1ccc(S(=O)(=O)N2CCCCC2)cc1`, for which the cytotoxicity is -6.2%.
Next, `Cc1sc(NC(=O)CSc2nnc(COc3ccccc3)n2C)c(C#N)c1C`: 4.2%.
For the compound `COc1ccc(Cl)cc1S(=O)(=O)N1CCN(C)CC1`, the cytotoxicity was -4.6%.
For the compound `COC(=O)c1ccc(C(=O)OC)nc1`, the cytotoxicity was -18.5%.
For `CCCSc1nc2c(c(=O)[nH]c(=O)n2C)n1C`, the cytotoxicity is 2.1%.
As for `CC(C)Cc1ccc(C#N)c(SCC(N)=O)n1`, the cytotoxicity was -5.5%.
Regarding `O=C1CC(c2cccs2)c2cc3c(cc2N1)OCCO3` (centres undefined), the cytotoxicity was 5.6%.
The figure for `COc1cc(C2Nc3cccc4cccc(c34)N2)cc(OC)c1OC(C)=O` is 72.1% (active).
Turning to `Cc1ccc(CC2(O)CC(C)N(C)CC2C)c(C)c1` (centres undefined), the cytotoxicity was 0.1%.
Regarding `CC(=O)Nc1cccc(NC(=O)CSc2ncc(-c3ccc(Cl)cc3)n2Cc2ccco2)c1`, the cytotoxicity is 64% (active).
In the case of `Cc1ccc(-c2ccc(=O)n(CCC(=O)NCCN3CCCCC3C)n2)cc1` (centres undefined), the cytotoxicity was 5.1%.
On to `COc1ccc(C2=NOC(C(=O)N3CCOCC3)C2)cc1OC` (centres undefined), for which the cytotoxicity is -3.2%.
The figure for `CC(C)N=c1cc2n(-c3ccc(Cl)cc3)c3ccccc3nc-2cc1Nc1ccc(Cl)cc1` is 83.5% (active).
Consider `Cc1ccc(S(=O)(=O)C2(C(=O)N3CCN(C4CCCCC4)CC3)CC2)cc1`, for which the cytotoxicity was 6.1%.
`CN1CCN(c2ncnc3c2[nH]c2ccc(F)cc23)CC1`: the cytotoxicity was 6.4%.
Turning to `Cc1csc(NC(=O)C(Cc2ccccc2)n2cccc2)n1` (centres undefined), the cytotoxicity is 14.2%.
The figure for `O=C1CCc2cc(S(=O)(=O)N3CCC(C(=O)NC4CCCC4)CC3)ccc2N1` is 0.9%; for `CCOC(=O)c1c(NC(=O)CN2CCOCC2)sc2c1CCCC2=O` it is 3.3%.
As for `CCN(CC)c1ccc(NC(=O)CN2CCN(CC(=O)Nc3ccc(F)cc3)CC2)cc1`, the cytotoxicity was 4.2%.
As to `COC(=O)c1[nH]c2cc(OC)ccc2c1NC(=O)CCN1CCN(Cc2ccc3c(c2)OCO3)CC1`, the cytotoxicity was -20.7%.
As for `Cc1noc(C)c1S(=O)(=O)Nc1ccc(C(=O)N2CCc3ccccc3C2)cc1`, the cytotoxicity is -2.2%.
Next, `Clc1ccccc1CN(Cc1ccccc1)c1ncnc2nc[nH]c12`: 82.7% (active); `COC(=O)c1ccc(C)c(NS(=O)(=O)c2ccc3c(c2)OCCO3)c1`: 62.8% (active); `COc1ccccc1C(=O)Oc1cc(N)n(S(=O)(=O)c2ccc(C)cc2)n1`: -1.2%.
In the case of `COc1ccccc1NCCC(=O)OCC(=O)Nc1ccc(Cl)cn1`, the cytotoxicity was 10.3%.
`CC(=O)OCC(=O)NCc1ccc2c(c1)OCO2`: the cytotoxicity was -32.4%.
`O=C(Nc1cccc(-c2nnc(-c3ccccc3)o2)c1)c1ccco1`: the cytotoxicity is -6.9%.
For `CCCOc1ccc(CSc2nnc(CCC)n2N)cc1`, the cytotoxicity was -13.5%.
With `Cc1cc(C(=O)NCC2CCCO2)n(-c2ccccc2)n1` (centres undefined), the cytotoxicity is 0.2%.
As for `Cc1cccc(NC(=O)C2CCCN(S(=O)(=O)c3cccc4cccnc34)C2)c1` (centres undefined), the cytotoxicity was -12.3%.
The figure for `COc1cccc(-c2nn3c(-c4ccco4)nnc3s2)c1` is -0.7%; for `Cc1cccc(N2CCN(C(=O)c3cc4c(=O)n(C)c5ccccc5c4n3C)CC2)c1C` it is 61.6% (active).
As for `Cc1cccc(NC(=O)Nc2ccc(C#N)cc2)n1`, the cytotoxicity is -0.1%.
Next, `O=C(COc1ccccc1)Nc1nc2ccccc2[nH]1`: -9.3%; `Cc1cc(NC(=O)COC(=O)c2cccc(S(=O)(=O)N3CCOCC3)c2)no1`: -14.7%.
`CCOC(=O)C1CCN(Cc2c(O)ccc3ccccc23)CC1`: the cytotoxicity was -5.8%.
As to `CCCNS(=O)(=O)c1ccc(OCC(=O)NCc2ccc3c(c2)OCO3)cc1`, the cytotoxicity is 6.3%.
For `CCCOC(=O)CSC1=C(C#N)C(c2ccccc2OCC)C(C#N)C(=O)N1` (centres undefined), the cytotoxicity was 5.1%.
Take `CC(=O)c1cc2c(cc1NC(=O)C1CC=CCC1C(=O)O)OCO2` (centres undefined): the cytotoxicity is -5.7%.
The figure for `COC(=O)c1c(N)sc(C(C)=O)c1C` is -7.8%; for `Cc1cc(C)n(-c2c(F)c(F)c(CN3CCOCC3)c(F)c2F)n1` it is -4.7%.
`CC(=O)Nc1ccc(C(=O)CS(=O)(=O)c2ccc(C)cc2)cc1`: the cytotoxicity is -17.2%.
For the compound `C=CCn1c(N)c(C(=O)Nc2ccccc2)c2nc3ccccc3nc21`, the cytotoxicity was 66.5% (active).
Consider `COc1ccc(C(=O)N(Cc2nc(-c3ccc(C)cc3)no2)C2CCCCC2)cc1OC`, for which the cytotoxicity was 9.2%.
Next, `Nc1nnc2c(n1)CCCC2`: 2.7%.
`Cc1nn(C)cc1C1C2=C(CC(C)(C)CC2=O)OC2=C1C(=O)CC(C)(C)C2`: the cytotoxicity is -12.3%.
In the case of `Cc1nc2ccccc2c2oc(C(=O)NCc3ccccn3)cc12`, the cytotoxicity was 4.5%.
For `CC1CCN(CCCNC(=O)C2CCN(S(=O)(=O)N3CCCCC3)CC2)CC1`, the cytotoxicity is -11.8%.
As to `Cc1cc(N2C(=O)C(=O)/C(=C(/O)c3ccccc3)C2c2cccc(Br)c2)no1` (centres undefined), the cytotoxicity is 3.2%.
For `Cc1ccc(S(=O)(=O)Cn2nnnc2C(C(C)C)N2CCN(Cc3ccco3)CC2)cc1` (centres undefined), the cytotoxicity was -0.6%.
Regarding `C/C=C(\CS(=O)(=O)c1ccccc1)S(=O)(=O)c1ccccc1`, the cytotoxicity is 35.4%.
In the case of `CCOc1ccccc1NC(=O)CN(c1ccc(C)cc1)S(=O)(=O)c1c(C)n[nH]c1C`, the cytotoxicity is 52.3% (active).
On to `Cc1cc2cc(CCNC(=O)CC(C)C)c(=O)[nH]c2cc1C`, for which the cytotoxicity was 3.7%.
Next, `Cc1noc(C)c1S(=O)(=O)N(CC(=O)N1CCn2c1nc1ccccc12)c1ccc(C(C)C)cc1`: 8.7%.
Turning to `COc1ccc(NC(=O)c2ccc(COc3ccccc3Br)o2)cc1OC`, the cytotoxicity is 36.6%.
Next, `O=C(NCc1ccc2c(c1)OCO2)c1cc2n(n1)C(C(F)(F)F)CC(c1ccc3c(c1)OCO3)N2` (centres undefined): 13.5%; `COc1cccc(NC(=O)N2CCN(c3ccc(C(F)(F)F)cn3)CC2)c1`: 1%; `c1ccc(CSc2nnc3c(n2)OC(c2ccco2)Nc2ccccc2-3)cc1` (centres undefined): -3.6%.
As to `Cc1nc2oc3c(NCC4CCCO4)ncnc3c2c2c1COC(C)(C)C2` (centres undefined), the cytotoxicity was -3.9%.
Turning to `Cc1ccccc1OCC(O)Cn1c(N2CCN(c3ccccc3)CC2)nc2c1c(=O)[nH]c(=O)n2C` (centres undefined), the cytotoxicity was 82.9% (active).
The figure for `Cc1nc2c(o1)CCc1ccccc1C2N1CCN(C)CC1` (centres undefined) is -16.4%; for `Cc1cccc(-n2nnnc2SCC(=O)c2cc(C)n(CC3CCCO3)c2C)c1` (centres undefined) it is -31.6%.
In the case of `CCOc1ccc(C(=O)COC(=O)CC)cc1`, the cytotoxicity was -1.4%.
Next, `Nc1nonc1-c1nc2ccccc2n1Cc1ccccc1`: -38.3%; `Cc1ccccc1-c1noc(-c2ccc(O)cc2)n1`: 52.8% (active).
Turning to `N#Cc1c(/N=C/c2ccco2)oc(-c2ccccc2)c1-c1ccccc1`, the cytotoxicity was 70% (active).
For `CCCOc1c(OC)cccc1C1CC(=O)Nc2cc3c(cc21)OCO3` (centres undefined), the cytotoxicity was 12.7%.
In the case of `OC1CCCN(Cc2cccc3ccccc23)C1` (centres undefined), the cytotoxicity was 4.1%.
Next, `CCOC(=O)c1sc(NC(=O)c2c(C)nn(Cc3ccccc3)c2C)cc1C`: 72.7% (active); `Cc1cc(C)n2nc(C(=O)NCc3ccco3)nc2n1`: 11.2%.
As for `COC(=O)CCC(=O)Oc1ccc(OC(=O)CCC(=O)OC)cc1`, the cytotoxicity is 31.7%.
Next, `Oc1c(CN2CCCCC2)cc(COCc2ccccc2)c2cccnc12`: -10.8%; `O=C(O)CCC1COc2ccccc2O1` (centres undefined): -3.3%; `Cc1cc(C)c2c3c(c(-c4ccccc4)n2n1)c(=O)n(C)c(=O)n3C`: -6.5%.
`CN1CCN(C2=C(Cl)C(=O)N(C3CCCCC3)C2=O)CC1`: the cytotoxicity was -8%.
As for `CC(C(=O)N1CCN(c2ccccc2)CC1)N1C(=O)C2CC=CCC2C1=O` (centres undefined), the cytotoxicity was -2.6%.
Turning to `Cc1noc(C(=O)N2CCN(c3ccc(F)cc3)CC2)c1Cl`, the cytotoxicity was -11.2%.
Consider `COc1ccc(Cl)cc1S(=O)(=O)n1nnc2ccccc21`, for which the cytotoxicity was 3.1%.
For the compound `CCN(c1cccc(C)c1)S(=O)(=O)c1ccc2c(c1)CCN2C(C)=O`, the cytotoxicity is 46.6%.
Consider `Cc1ccc(-c2csc3nnc(SCC(=O)N4CCN(Cc5ccccc5)CC4)n23)cc1`, for which the cytotoxicity was 4.7%.
Next, `CN1CCN(C(CNS(=O)(=O)c2ccc(Cl)cc2)c2cccnc2)CC1` (centres undefined): 2.1%; `Cc1ccc(C(=O)Nc2ncc(Cc3ccc(F)cc3)s2)o1`: 57.5% (active).
As to `CCCc1nc(NCc2ccco2)c(C#N)c2c1COC(C)(C)C2`, the cytotoxicity was -13.3%.
Turning to `O=C(O)C1C(c2ccccc2)C(C(=O)OCCCO)C1c1ccccc1` (centres undefined), the cytotoxicity is 4.7%.
For the compound `CC(=O)c1ccc(NC(=O)C2CCC(C)NC2=O)cc1` (centres undefined), the cytotoxicity was -4.9%.
Consider `Cc1cc(C)cc(OCc2nnc(SCC(=O)c3ccc(Br)cc3)o2)c1`, for which the cytotoxicity was -22.5%.
For the compound `O=C(Nc1nnc(-c2cccs2)o1)c1cccc(F)c1`, the cytotoxicity was 41.3%.
The figure for `CCc1cccc(Nc2cc(C)nc3ncnn23)c1` is -0.8%; for `CCOC(=O)C1C(c2cccc(Cl)c2Cl)NC(=O)NC1(O)C(F)(F)F` (centres undefined) it is -1.7%.
Next, `COc1ccc2[nH]c3c(N4CCN(Cc5ccc6c(c5)OCO6)CC4)ncnc3c2c1`: 50.6% (active).
For the compound `C=C1c2ccc(C)cc2NC(=O)N1c1ccccc1`, the cytotoxicity is -11.1%.
The figure for `CCOc1ccccc1C1CC(=O)Nc2cc3c(cc21)OCO3` (centres undefined) is 59.7% (active); for `O=C(c1ccc(COc2ccc(Cl)cc2)o1)N1CCN(Cc2ccc3c(c2)OCO3)CC1` it is 69.1% (active); for `CC1(C)Cc2c(C#N)c(SCCOc3ccccc3)nc(N3CCOCC3)c2CO1` it is 59.4% (active).
On to `Cc1ccc2nc(-c3ccccn3)cc(C(=O)N3CCN(c4ncccn4)CC3)c2c1`, for which the cytotoxicity is 8.9%.
Turning to `COc1ccc(/C=N/n2cc(-c3ccccc3)nc2N)cc1`, the cytotoxicity is 65.5% (active).
For the compound `CCOC(=O)c1oc2ccc(S(=O)(=O)n3nc(-c4ccc(OC)cc4)cc3N)cc2c1C`, the cytotoxicity is 54.2% (active).
